Source: publication PMC10726135, “HNF4α isoforms regulate the circadian balance between carbohydrate and lipid metabolism in the liver”
Over roughly 18,000 sequences, “log2 normalized intensity” has its median near 0.36; the highest 2% begin near 7.3. For the sample, the highest values were picked, then their nearest neighbours and some sequences at random.

Each sequence was assayed against T1, HNF4alpha8 (COS-7 nuclear extract) (Homo sapiens, UniProt P41235-5 1-452) (assay: protein-binding microarray; COS-7 nuclear extract on double-stranded Agilent 4x180k PBM; binding buffer, salt, pH and temperature not given in the material; high values mean tight binding). Conditions: chain copies: 2; label: 3' end of strand 1 on the slide; dsDNA, one strand shown.
T1 sequence: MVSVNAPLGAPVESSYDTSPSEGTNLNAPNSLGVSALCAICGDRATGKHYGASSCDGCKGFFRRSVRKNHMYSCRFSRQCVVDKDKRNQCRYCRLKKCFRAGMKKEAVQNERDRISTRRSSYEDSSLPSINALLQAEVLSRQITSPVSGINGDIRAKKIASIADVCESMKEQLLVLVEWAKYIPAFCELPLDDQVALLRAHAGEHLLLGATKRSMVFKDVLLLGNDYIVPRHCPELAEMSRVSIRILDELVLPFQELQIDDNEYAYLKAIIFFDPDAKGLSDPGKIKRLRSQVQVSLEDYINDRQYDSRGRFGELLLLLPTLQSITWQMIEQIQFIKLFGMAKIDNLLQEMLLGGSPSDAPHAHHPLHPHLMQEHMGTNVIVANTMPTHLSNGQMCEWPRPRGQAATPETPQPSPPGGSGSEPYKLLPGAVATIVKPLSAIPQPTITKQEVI
In short: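 Nuclear extracts of COS-7 cells transiently transfected with a human HNF4α isoform were applied to a custom Agilent SurePrint G3 4x180k array bearing ~44,000 double-stranded ~60-nt test sequences, each in quadruplicate. The bound protein was imaged on an Agilent G2565CA scanner at 2-µm resolution. Binding signal is the normalized, background-corrected gProcessedSignal from Agilent software.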

Sequence	binding signal
TGCCCTCACAGGTTCCAGCATGGACTTCACGCCTAGGGAGATTAGAGTATCGGTCGA	3.32 log2 normalized intensity
AGGTACTGGTAGCCTGGGCCCCAGGGGACGGCCTAGGGAGATTAGAGTATCGGTCGA	-0.625 log2 normalized intensity
TTTGTCAAATGCTTCCAAGAATTTAAGAGAGCCTAGGGAGATTAGAGTATCGGTCGA	-0.862 log2 normalized intensity
GGAGACCACTGGTGTAAGCTCTGGAGTCCAGCCTAGGGAGATTAGAGTATCGGTCGA	1.64 log2 normalized intensity
TCTCTGGGTCAAAGGTCATCGCACCGGCAGGCCTAGGGAGATTAGAGTATCGGTCGA	7.54 log2 normalized intensity
TGGTGCAAAGGTCAGGACAAGGCTCTGGTGGCCTAGGGAGATTAGAGTATCGGTCGA	4.55 log2 normalized intensity
GTAGAGACCTGTCTTCCTGGTGACCTTTGTGCCTAGGGAGATTAGAGTATCGGTCGA	7.95 log2 normalized intensity
AGCAAACCTGTCTCTCTGCATTCCTCCTGGGCCTAGGGAGATTAGAGTATCGGTCGA	0.684 log2 normalized intensity
GGGGAGGTGGGAAAAGAAATGTAGTGACAGGCCTAGGGAGATTAGAGTATCGGTCGA	-0.392 log2 normalized intensity
TTCATTGCACTTTGCCCTCTCTTCAGCACCGCCTAGGGAGATTAGAGTATCGGTCGA	6.34 log2 normalized intensity
GAGCTCAGTCACAGCAGTGGACTTTGACCTGCCTAGGGAGATTAGAGTATCGGTCGA	11.7 log2 normalized intensity
GCTTGTTCTCTCCCCCAACCCCACCTTCATGCCTAGGGAGATTAGAGTATCGGTCGA	4.61 log2 normalized intensity
TACTTAGTGTTTTATGTGTATTTACTTATTGCCTAGGGAGATTAGAGTATCGGTCGA	1.74 log2 normalized intensity
TATGTGCTGACTGACTCCTGTTACTTCCACGCCTAGGGAGATTAGAGTATCGGTCGA	0.0957 log2 normalized intensity
CCCCACTTCCTGACTTGGCCTGAACCAGTTGCCTAGGGAGATTAGAGTATCGGTCGA	0.602 log2 normalized intensity
GCTTTTGGAAGGACTTCGAATGGTATGCTAGCCTAGGGAGATTAGAGTATCGGTCGA	-0.468 log2 normalized intensity
TAGCCTTATCTCAGATGAGACTTTGGACTTGCCTAGGGAGATTAGAGTATCGGTCGA	8.64 log2 normalized intensity
TCTTTGATTAGGAAAGGGAACTCCCTGACCGCCTAGGGAGATTAGAGTATCGGTCGA	0.445 log2 normalized intensity
TGCCCTTTGCCTGGTGATCTTTGTTAGACCGCCTAGGGAGATTAGAGTATCGGTCGA	3.02 log2 normalized intensity
CCAATTATTGCGAGTTTAGGAGGGTTCCTGGCCTAGGGAGATTAGAGTATCGGTCGA	-0.0269 log2 normalized intensity
AGATTCTTTCTTCCTTTTGAAAAAGTGAGTGCCTAGGGAGATTAGAGTATCGGTCGA	0.567 log2 normalized intensity
GAGTTTAAATGACCTCTGCCCTTCCACCCAGCCTAGGGAGATTAGAGTATCGGTCGA	5.16 log2 normalized intensity

Sequence	binding signal
ATTAACTAACCTTTGAACCAGATGGCCCTCGCCTAGGGAGATTAGAGTATCGGTCGA	4.3 log2 normalized intensity
CAGGACTGCGTAACTTACAGTGCACTTTGAGCCTAGGGAGATTAGAGTATCGGTCGA	5.6 log2 normalized intensity
CCGCCCACCCTTTTTTTTCTTTCTTTTCCCGCCTAGGGAGATTAGAGTATCGGTCGA	1.46 log2 normalized intensity
GGACCTGAGGCTTTTGAGTCAATAATGGACGCCTAGGGAGATTAGAGTATCGGTCGA	1.38 log2 normalized intensity
ATTTTTCCCTTTGATATTTATCAAGATGAAGCCTAGGGAGATTAGAGTATCGGTCGA	0.842 log2 normalized intensity
AAGAGCTGAGGAAGTGCTGACCTTTGGTCTGCCTAGGGAGATTAGAGTATCGGTCGA	7.88 log2 normalized intensity
TTTCTTAATTGCCCTTTGCCCTTTGCCCAAGCCTAGGGAGATTAGAGTATCGGTCGA	8.84 log2 normalized intensity
AAGAAGAGCTCAGTCACAGCAGTGGACTTTGCCTAGGGAGATTAGAGTATCGGTCGA	7.41 log2 normalized intensity
CCTCTGTCTCTCAGGCACAGCTCGACCTTTGCCTAGGGAGATTAGAGTATCGGTCGA	6.7 log2 normalized intensity
AACACTATCTTCTTTCAGTGTTGACCTTTGGCCTAGGGAGATTAGAGTATCGGTCGA	7.46 log2 normalized intensity
TTTTAAGGTCTGGCATTCTTTTTGACCTTTGCCTAGGGAGATTAGAGTATCGGTCGA	8.23 log2 normalized intensity
CTGACATTCTCCACTTGGTGACTGTCATTTGCCTAGGGAGATTAGAGTATCGGTCGA	0.274 log2 normalized intensity
CCTCCTGTGGTAATAAGTTGGTGGACGCTGGCCTAGGGAGATTAGAGTATCGGTCGA	1.13 log2 normalized intensity
GAGGTGTCAGCCACCCCTCCTCCTGGGGGCGCCTAGGGAGATTAGAGTATCGGTCGA	2.93 log2 normalized intensity
AGTCTTGAGTCCCAAAGTCCAAAGGCAGTCGCCTAGGGAGATTAGAGTATCGGTCGA	3.61 log2 normalized intensity
GGCAGATATGAAAGAGCCATGGACTGCTGAGCCTAGGGAGATTAGAGTATCGGTCGA	-0.289 log2 normalized intensity
ACACACAATAAGGACTTTGGACCGTCTTGTGCCTAGGGAGATTAGAGTATCGGTCGA	8.19 log2 normalized intensity
CTTGACTTTGGACTTTCAAAAGTTAAGGTCGCCTAGGGAGATTAGAGTATCGGTCGA	3.98 log2 normalized intensity
ATATAAAAACTAACCATACTGAGTGTTGGTGCCTAGGGAGATTAGAGTATCGGTCGA	-0.252 log2 normalized intensity
CTCTGAGATTCGGTGAGGGATTGTTTAGGTGCCTAGGGAGATTAGAGTATCGGTCGA	0.829 log2 normalized intensity
TGAATGATCAAAGGTTGGTTTTTGGAGACAGCCTAGGGAGATTAGAGTATCGGTCGA	3.36 log2 normalized intensity
GCTAGGTGGCGGGCTGGCTCAGGACAGGTGGCCTAGGGAGATTAGAGTATCGGTCGA	-0.886 log2 normalized intensity

Sequence	binding signal
AAACAGACCTCTCTCTCCCCAGACAGCCACGCCTAGGGAGATTAGAGTATCGGTCGA	2.71 log2 normalized intensity
ACTTTGGACCTTTGTGTGTGTGTGTGTGTGGCCTAGGGAGATTAGAGTATCGGTCGA	3.49 log2 normalized intensity
ATCCCCTCCTGGACTTTGGTCTCATGGGCCGCCTAGGGAGATTAGAGTATCGGTCGA	7.4 log2 normalized intensity
ATGGTGTTTGCTTTGTGAAGGCTTATCTGCGCCTAGGGAGATTAGAGTATCGGTCGA	0.591 log2 normalized intensity
AGCAATGTTTCTTGTCCAGGGACTTTGAACGCCTAGGGAGATTAGAGTATCGGTCGA	6.55 log2 normalized intensity
GCAACCTTTGCTCTCCCTCCTCTCTGAGCAGCCTAGGGAGATTAGAGTATCGGTCGA	2.28 log2 normalized intensity
CCCACCCCCACGCCCCCCAGCGGAAGTCCAGCCTAGGGAGATTAGAGTATCGGTCGA	6.82 log2 normalized intensity
CTCTGGCCAGAGAGATGTCAGCCCAAGATAGCCTAGGGAGATTAGAGTATCGGTCGA	3.25 log2 normalized intensity
GTTAGAACAAAGTCCAAATTCCTAACTATGGCCTAGGGAGATTAGAGTATCGGTCGA	4.38 log2 normalized intensity
TTTTTTTTTTGAGATGGAATCTTGCCCTGTGCCTAGGGAGATTAGAGTATCGGTCGA	3.54 log2 normalized intensity
GTTCAATGCTTCAGTGAGCCTTGACCTTCAGCCTAGGGAGATTAGAGTATCGGTCGA	4.83 log2 normalized intensity
TAGGGAAAATAGTGACCCTGTCTCTCAGTCGCCTAGGGAGATTAGAGTATCGGTCGA	1.62 log2 normalized intensity
TGGGCCAAAGGTCATACCTGTCTAGGTGGAGCCTAGGGAGATTAGAGTATCGGTCGA	4.74 log2 normalized intensity
TCCTGGAACTCTGACCTTTGCCCCCAGCCTGCCTAGGGAGATTAGAGTATCGGTCGA	10.1 log2 normalized intensity
GGACTTGGGACTTTCGAGTTAATGCTGGAGGCCTAGGGAGATTAGAGTATCGGTCGA	3.2 log2 normalized intensity
CTAGGAAACTGACCTTTGCTCATGACTATTGCCTAGGGAGATTAGAGTATCGGTCGA	6.61 log2 normalized intensity
TTACTGGGGCCCATTGTATGAGGGTGAAGTGCCTAGGGAGATTAGAGTATCGGTCGA	0.972 log2 normalized intensity
AGGCCAAACAAAAATATGGACTTTGGAATTGCCTAGGGAGATTAGAGTATCGGTCGA	8.4 log2 normalized intensity
TGATTATTTGTGAAGGCATTATTGGTGAAAGCCTAGGGAGATTAGAGTATCGGTCGA	0.974 log2 normalized intensity
CACTTACAAGTGTACAAAGGTCACTTCTGTGCCTAGGGAGATTAGAGTATCGGTCGA	7.03 log2 normalized intensity
CTGAGGAAGTGCTGACCTTTGGTCTAAACCGCCTAGGGAGATTAGAGTATCGGTCGA	6.93 log2 normalized intensity
ATGTCAGGAGCCCCACTGTAGTAAGGGAGTGCCTAGGGAGATTAGAGTATCGGTCGA	-0.892 log2 normalized intensity

Sequence	binding signal
GAATAATCCCCTCCTGGACTTTGGTCTCATGCCTAGGGAGATTAGAGTATCGGTCGA	8 log2 normalized intensity
CTAAGCAGGCACATTCCAGGACCTTTGCTCGCCTAGGGAGATTAGAGTATCGGTCGA	4.83 log2 normalized intensity
TCTGGGATGTTGGGAGGAGTGGACTTTGATGCCTAGGGAGATTAGAGTATCGGTCGA	6.84 log2 normalized intensity
ATTTGGACTTTTACTCTTAGAGATAATGGGGCCTAGGGAGATTAGAGTATCGGTCGA	2.47 log2 normalized intensity
GAACATGGACTTTGAACCTCTCTTCTTTTTGCCTAGGGAGATTAGAGTATCGGTCGA	7.93 log2 normalized intensity
ACACAGTACTTTGTACATGGGAATAGACATGCCTAGGGAGATTAGAGTATCGGTCGA	0.975 log2 normalized intensity
GTCAAAACTTTGTTTGAGTTCCAAAGTCCAGCCTAGGGAGATTAGAGTATCGGTCGA	7.18 log2 normalized intensity
AGGGATTCCTGAAGATCGCAGACTTTGGACGCCTAGGGAGATTAGAGTATCGGTCGA	6.44 log2 normalized intensity
ATGACCTTTGAGCAATAGGAAATGGGAGGGGCCTAGGGAGATTAGAGTATCGGTCGA	3.35 log2 normalized intensity
GTGTGACCTTTGCCTTCTTGACATCTCTCTGCCTAGGGAGATTAGAGTATCGGTCGA	5.21 log2 normalized intensity
TTACAGTGTGAATCTCCAACAAGGCAGGAGGCCTAGGGAGATTAGAGTATCGGTCGA	-0.531 log2 normalized intensity
TGAGACTTTCCTGTTGGGGAGCAAAGGTTAGCCTAGGGAGATTAGAGTATCGGTCGA	6.1 log2 normalized intensity
GATTGACTCAGGCATTCTGACCTTTGTCTCGCCTAGGGAGATTAGAGTATCGGTCGA	7.94 log2 normalized intensity
TACTTTGGACTGGGGACCTGGTCTGAGATAGCCTAGGGAGATTAGAGTATCGGTCGA	1.25 log2 normalized intensity
GCTTGAGCGAGACAGCGGGTGTTTCTGGGAGCCTAGGGAGATTAGAGTATCGGTCGA	0.72 log2 normalized intensity
TCACCATATCCCTGAGAGGCCAGTTTGACCGCCTAGGGAGATTAGAGTATCGGTCGA	3.28 log2 normalized intensity
GGAATGACCTTTGATATTTGTGCCTAGTGGGCCTAGGGAGATTAGAGTATCGGTCGA	5.39 log2 normalized intensity
CACTGGGCTGATGACCTTTGACTGAGATGGGCCTAGGGAGATTAGAGTATCGGTCGA	5.81 log2 normalized intensity
TTAGAGAAAGGGTCAAAGGTTAAGCCATTGGCCTAGGGAGATTAGAGTATCGGTCGA	6.33 log2 normalized intensity
